Results from PubChem BioAssay (NCI).
Compounds without any hit were thinned out: in the full panel of roughly 79,000, 15% have a hit. No stated cut-off is given here; in the data, active means growth inhibition above about 70%; inactive means the rest.

Key:
[1] = NCI Yeast Anticancer Drug Screen. Data for the rad50 strain (AID 155);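 further: 0% = growth of vehicle-only cultures of the same strain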; conditions: S. cerevisiae rad50 strain growth inhibition; at 50.0 µM; stronger effect = higher value
Method in brief: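 Inhibition values express reduced yeast growth in compound-treated cultures relative to vehicle-treated controls.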

[2] = NCI Yeast Anticancer Drug Screen. Data for the mec2-1 strain (AID 157); conditions: S. cerevisiae mec2-1 strain, at 50.0 µM, stronger effect = higher value
Method in brief: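 Mutant yeast (mec2-1) grown with compound; growth inhibition relative to vehicle control reported.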

[3] = NCI Yeast Anticancer Drug Screen. Data for the sgs1 mgt1 strain (AID 161);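 further: 0% = growth of cultures given vehicle only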; conditions: S. cerevisiae sgs1 mgt1 strain, at 50.0 µM, stronger effect = higher value
Method in brief: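 Compounds are added to genetically altered yeast, and growth is compared with cultures given vehicle alone to give percent inhibition.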

[4] = NCI Yeast Anticancer Drug Screen. Data for the cln2 rad14 strain (AID 165);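 further: 0% = growth equal to vehicle treated cultures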; conditions: S. cerevisiae cln2 rad14 strain, at 50.0 µM, stronger effect = higher value
Method in brief: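 Readout is yeast growth inhibition versus vehicle-treated controls, using a strain with cln2 and rad14 alterations exposed to compound.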

[5] = NCI Yeast Anticancer Drug Screen. Data for the bub3 strain (AID 167); conditions: S. cerevisiae bub3 mutant strain, at 50.0 µM, stronger effect = higher value
Method in brief: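 Steps: expose the mutant yeast strain to compound; grow alongside vehicle-treated cultures; measure growth; express inhibition against the vehicle cultures.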

[6] = NCI Yeast Anticancer Drug Screen. Data for the mlh1 rad18 strain (AID 175); conditions: S. cerevisiae mlh1 rad18 strain growth inhibition; at 50.0 µM; stronger effect = higher value
Method in brief: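 Genetically defined yeast (DNA repair-deficient) exposed to compounds; growth inhibition determined relative to vehicle.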

Measured: growth inhibition

COc1ccc(/C(=N\NC(=O)NN)C(c2ccc(OC)cc2)C2(O)C(=O)Nc3c(Cl)cc(Cl)cc32)cc1 (stereo not given)
inactive: [1] 6.2% | [2] -7.75% | [3] -57% | [4] -16.8% | [5] 8.6% | [6] -10.2%

CCCCCCCCCCC1SCC(=O)N1c1nncs1 (stereo not given)
inactive: [1] 13.2% | [2] 0.75% | [3] 16.6% | [4] 10.2% | [5] 4.2% | [6] 4.25%

O=C(NC(c1ccccc1)C(O)C(=O)OCc1ccc2c(c1)C(=O)c1ccccc1C2=O)c1ccccc1 (stereo not given)
inactive: [1] 10.9% | [2] 15.4% | [3] -23.3% | [4] -0.15% | [5] -8.9% | [6] 20.6%

Cc1ccc(S(=O)(=O)N/N=C2/C(=N/NS(=O)(=O)c3ccc(C)cc3)c3cccc4cccc2c34)cc1
inactive: [1] 50% | [2] 11.4% | [3] 36.7% | [4] 8.3% | [5] 14.8% | [6] 11.3%

COc1cc2c(cc1OC)C1=C(/C=C\C(C)=O)CCN1CC2
inactive: [1] -6.9% | [2] 20.9% | [3] -4.45% | [4] -8.65% | [5] 0.1% | [6] 5.55%

Cc1cn(C2CC(O)C(CO)O2)c(=O)nc1N1CCCCCCC1 (stereo not given)
inactive: [1] -6.85% | [2] -4.8% | [3] -11.3% | [4] -12.3% | [5] 4.85% | [6] 0.3%

O=C1OCC/C1=C\c1cccc([N+](=O)[O-])c1
inactive: [1] 10.4% | [2] 14.4% | [3] 11.2% | [4] -42.7% | [5] 22.5% | [6] 26.9%

COc1cc(C(=O)C/C(CCC(=O)Nc2ccc(Cl)cc2Cl)=N/NC(=O)C(N)=O)ccc1O
inactive: [1] -12.8% | [2] -2.45% | [3] -34.8% | [4] 22.4% | [5] -1.45% | [6] -20.4%

CCOC(=O)NN(C(=O)OCC)C(C(=O)C1CCCCC1)N(NC(=O)OCC)C(=O)OCC
inactive: [1] 21.4% | [2] -21.6% | [3] 18.9% | [4] 11.2% | [5] -3.55% | [6] -8.4%

CCCCCCO[Si](OCCCCCC)(OCCCCCC)OCCCCCC
inactive: [1] -35.1% | [2] -32.4% | [3] -10.8% | [4] 17.4% | [5] -17.8% | [6] -17.4%

CC(=O)Nc1cccc2[nH]c(=O)c3ccccc3c12
inactive: [1] 3.4% | [2] -6.4% | [3] -5.8% | [4] -19.3% | [5] -16.9% | [6] 4.55%

Cn1c(=O)c2c(nc(Cc3ccccc3)n2CC(=O)O)n(C)c1=O
inactive: [1] 0.3% | [2] -18.1% | [3] -30.8% | [4] -6.95% | [5] -32.1% | [6] -18.9%

CC(C)(NC(=O)OCc1ccccc1)C(=O)OC(=O)C(C)(C)NC(=O)OCc1ccccc1
inactive: [1] -15.9% | [2] 21.1% | [3] 5.85% | [4] 13.8% | [5] 2.15% | [6] -19.4%

COc1ccccc1NC(=O)CC(=O)N/N=C/c1ccc(N(CCC#N)S(=O)(=O)c2ccccc2)cc1
inactive: [1] -48.4% | [2] 0.8% | [3] -20.6% | [4] 10.4% | [5] -15.8% | [6] -14.5%

O=C(Nc1cc(Cl)c(I)cc1Cl)C(F)(F)F
inactive: [1] 55.4% | [2] 10.8% | [3] 29.7% | [4] -8.35% | [5] 7.05% | [6] 18.8%

CN1C(c2ccco2)NC(=O)C12CCN(Cc1ccccc1)CC2 (stereo not given)
inactive: [1] 24.8% | [2] 7.25% | [3] 15.2% | [4] 10.2% | [5] 16.8% | [6] 16.1%

NC(=O)N/N=C/c1ccncc1
inactive: [1] -7.15% | [2] 28.6% | [3] -24.9% | [4] -7.05% | [5] 8.6% | [6] 7.45%

CCCN(CCCCC(NC(C)=O)C(=O)NCc1ccccc1)C(=O)NC (stereo not given)
inactive: [1] -26.9% | [2] -27.8% | [3] -13.1% | [4] 17.9% | [5] -18.9% | [6] -14.5%

CC(=O)Nc1c(C)cc(C)cc1[N+](=O)[O-]
inactive: [1] 8.05% | [2] 7.15% | [3] -12.9% | [4] 2.65% | [5] 6.4% | [6] 22.1%

CCOC(=O)CNC(=O)C(Cc1ccccc1)NC(=O)CNC(=O)OCc1ccccc1 (stereo not given)
inactive: [1] 22.4% | [2] 8.6% | [3] 15.5% | [4] 20.4% | [5] 0.75% | [6] 20.8%
